Common to all, as to test: NCI-60 one-dose screen, 48 h (100 = growth as untreated, 0 = no growth, -100 = all killed)
One assay concerns SR leukemia. As to conditions: 10 µM unless noted.
The test system of a further assay is RPMI-8226 leukemia. To be noted: 10 µM.
A further assay deals with OVCAR-8 ovarian. To be noted: 10 µM unless noted.
Another assay concerns OVCAR-5 ovarian. As to conditions: 10 µM unless noted.
The subject of the next assay is OVCAR-4 ovarian. As to conditions: 10 µM unless noted.
In the next assay the test system is SK-OV-3 ovarian. As to conditions: 10 µM.
Another assay has as its system IGROV1 ovarian. To be noted: 10 µM unless noted.
A further assay has as its system OVCAR-3 ovarian. As to conditions: 10 µM unless noted.
The subject of another assay is HS 578T breast. To be noted: 10 µM unless noted.
In another assay the test system is NCI/ADR-RES ovarian. To be noted: 10 µM unless noted.

This is part of a sample that, as a whole, favours compounds with a hit. Of some 83,000 tested, about 20% had one in any assay.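 Cells were grown in 96-well plates and exposed to the test compound at a single concentration for 48 hours; results are reported as percent growth, with values below 10 considered active.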 Values without a mark were called inactive. Active and inactive are the calls of the source.

The values below come from PubChem BioAssay (NCI).

Take `N#C[S-].[Au+].c1ccc(CN2[CH-]N(Cc3ccccc3)C(c3ccccc3)=C2c2ccccc2)cc1`: the growth in the assay on SR leukemia is -8.44% (active).
Consider `O=C(O)CCN1CCN(c2cccc(Cl)c2)CC1`, for which the growth with SR leukemia was 88%; with RPMI-8226 leukemia it was 112%; with OVCAR-8 ovarian, 99.1%; in the assay with OVCAR-5 ovarian it was 98.9%; in the assay with OVCAR-4 ovarian it was 92%; with SK-OV-3 ovarian, 104%. Moreover, the growth was 105% with IGROV1 ovarian, 122% in the assay with OVCAR-3 ovarian, 105% in the assay with HS 578T breast and 112% with NCI/ADR-RES ovarian.
With `CC(=O)N(CC(O)CO)c1c(I)c(C(=O)NCCO)c(I)c(C(=O)NCC(O)CO)c1I` (centres undefined), the growth with SR leukemia is 77.2%; with RPMI-8226 leukemia, 102%; in the assay with OVCAR-8 ovarian, 95.9%; with OVCAR-5 ovarian, 99.8%; in the assay on OVCAR-4 ovarian it was 102%; in the assay on SK-OV-3 ovarian, 103%. For the same molecule, the results for the growth in the assay on IGROV1 ovarian, in the assay on OVCAR-3 ovarian and with HS 578T breast were 103%, 107% and 116%, respectively.
For `CC(C)(C)CC(C)(C)N(CSc1ccc(Cl)cc1)CSc1ccc(Cl)cc1`, the growth was -32.7% (active) in the assay on SR leukemia; -25% (active) in the assay with RPMI-8226 leukemia; 44.6% in the assay with OVCAR-8 ovarian; 63.4% in the assay with OVCAR-5 ovarian; 50.1% with OVCAR-4 ovarian; 71% with SK-OV-3 ovarian. Besides, the growth in the assay with IGROV1 ovarian was 2.44% (active); in the assay with OVCAR-3 ovarian, 41.4%; in the assay with HS 578T breast, 66.6%.
`CC(=O)OCC1O[C@@H]([S-])C(OC(C)=O)[C@H](OC(C)=O)[C@@H]1OC(C)=O.[Au+].c1ccc(CN2[CH-]N(Cc3ccccc3)C(c3ccccc3)=C2c2ccccc2)cc1`: the growth with SR leukemia is -29.1% (active).
`Cn1c2c(cc(S(=O)(=O)c3ccccc3)c1=O)CCc1c-2cnn1-c1ccccc1Cl`: the growth was 80.2% in the assay with SR leukemia; 91.7% in the assay with RPMI-8226 leukemia; 88.6% with OVCAR-8 ovarian; 96.5% in the assay with OVCAR-5 ovarian; 101% with OVCAR-4 ovarian; 88.7% with SK-OV-3 ovarian. Besides, the growth in the assay with IGROV1 ovarian was 107%; with OVCAR-3 ovarian, 110%; with HS 578T breast it was 117%.
Turning to `COc1cc(/C=C/c2cc(/C=C/c3ccc(O)c(OC)c3)n(-c3ccccc3)n2)ccc1O`, the growth in the assay on SR leukemia was -13.9% (active); in the assay on RPMI-8226 leukemia, -33.6% (active); in the assay on OVCAR-8 ovarian, -13.1% (active); with OVCAR-5 ovarian, -7.74% (active); in the assay with OVCAR-4 ovarian, 4.49% (active); in the assay with SK-OV-3 ovarian it was -53.1% (active). The growth with IGROV1 ovarian is -21.2% (active); in the assay on OVCAR-3 ovarian, -46.9% (active); in the assay on HS 578T breast, -13% (active).
Take `CSc1ccc(OC(C)=O)cc1C`: the growth with SR leukemia is 95.7%; with RPMI-8226 leukemia, 101%; in the assay on OVCAR-8 ovarian, 100%; in the assay with OVCAR-5 ovarian, 99.4%; in the assay on OVCAR-4 ovarian, 99.6%; in the assay on SK-OV-3 ovarian, 95%. In addition, the growth in the assay on IGROV1 ovarian is 103%; with OVCAR-3 ovarian, 106%; in the assay on HS 578T breast, 103%.
Turning to `Cc1ccc2c(c1)c(Sc1ccc(C(=O)NO)cc1)c1n2CN(C)CC1`, the growth in the assay with SR leukemia was 5.05% (active); in the assay on RPMI-8226 leukemia, 1.92% (active); in the assay on OVCAR-8 ovarian it was 5.57% (active); in the assay with OVCAR-5 ovarian, 7.36% (active); with OVCAR-4 ovarian it was -1.78% (active); in the assay with SK-OV-3 ovarian it was 21.1%. Besides, the growth with IGROV1 ovarian was 42.4%; in the assay with OVCAR-3 ovarian, -7.94% (active); in the assay with HS 578T breast it was 33.5%.
Consider `COc1cc(C2=NN(c3ccc(S(N)(=O)=O)cc3)C(c3ccc(Cl)cc3)C2)cc(OC)c1OC` (centres undefined), for which the growth in the assay with SR leukemia is 17.5%; in the assay with RPMI-8226 leukemia, -5.03% (active); in the assay on OVCAR-8 ovarian, 40%; in the assay with OVCAR-5 ovarian, 77.5%; in the assay with OVCAR-4 ovarian, 42.4%; in the assay with SK-OV-3 ovarian, 77.9%. For the same molecule, the figures for the growth with IGROV1 ovarian, in the assay on OVCAR-3 ovarian and in the assay with HS 578T breast were 60.9%, 47.1% and 58.4%, respectively.
`CC(C)(C)[Si](C)(C)OC1[C@@H](O[Si](C)(C)C(C)(C)C)[C@@H](CNC(=O)NC(=O)C(F)(F)F)O[C@H]1n1cnc2c(NC(=O)Nc3ccccc3)ncnc21` (some centres undefined): the growth is -41.9% (active) in the assay on SR leukemia; 4.89% (active) in the assay on RPMI-8226 leukemia; 82% in the assay with OVCAR-8 ovarian; 88.8% in the assay on OVCAR-5 ovarian; 78.4% with OVCAR-4 ovarian; 89.7% with SK-OV-3 ovarian. For the same molecule, the growth in the assay with IGROV1 ovarian was 71.2%; in the assay on OVCAR-3 ovarian, -54.1% (active); in the assay with HS 578T breast it was 49.5%; with NCI/ADR-RES ovarian, 85.5%.
On to `CC1(C)CC(=O)C2=C(C1)Nc1cc3c(cc1C2c1ccc(F)cc1)OCO3` (centres undefined), for which the growth in the assay on SR leukemia is 90.4%; in the assay on RPMI-8226 leukemia it was 92.1%; in the assay on OVCAR-8 ovarian, 97%; with OVCAR-5 ovarian, 107%; with OVCAR-4 ovarian, 93.9%; with SK-OV-3 ovarian it was 97.6%. The growth in the assay on IGROV1 ovarian was 100%; in the assay with OVCAR-3 ovarian it was 103%; with HS 578T breast it was 88.3%; in the assay with NCI/ADR-RES ovarian it was 90.7%.
With `O=C1C2CC3C(CC2C(=O)[N]1[Sn]([c]1ccccc1)([c]1ccccc1)[c]1ccccc1)C1(Cl)C(Cl)=C(Cl)C3(Cl)C1(Cl)Cl` (centres undefined), the growth in the assay with SR leukemia was -50.1% (active); in the assay on RPMI-8226 leukemia, -52.3% (active); with OVCAR-8 ovarian, -97.5% (active); in the assay with OVCAR-5 ovarian it was -100% (active); in the assay on OVCAR-4 ovarian, -83% (active); in the assay with SK-OV-3 ovarian, -100% (active). Moreover, the growth in the assay on IGROV1 ovarian was -66.2% (active); in the assay on OVCAR-3 ovarian, -97.3% (active); in the assay with HS 578T breast, -20% (active).
As for `CCCCCCCCCCCCSC1=CC(=O)C=CC1=O`, the growth in the assay with SR leukemia is 71.5%; in the assay on RPMI-8226 leukemia, -8.18% (active); in the assay with OVCAR-8 ovarian, 35.1%; in the assay on OVCAR-5 ovarian it was 89.7%; in the assay with OVCAR-4 ovarian it was 57.1%; with SK-OV-3 ovarian, 82.3%. In addition, the growth in the assay on IGROV1 ovarian is -26.6% (active); in the assay with OVCAR-3 ovarian, 73.2%; with HS 578T breast, 63.8%; in the assay on NCI/ADR-RES ovarian, 59.8%.
